# Assay outcomes as filed in PubChem BioAssay.
# aSyn yeast inh: qHTS of alpha-syn Inhibitors. Potency, µM (top dose mostly 46.1 µM), without a hit: at the highest dose growth rescue (activation), most hits filed as activators. Yeast expressing alpha-synuclein, growth rescue, BacTiter-Glo, 24 h. 370,000 tested, 0.14% active; note: % of control where 0% means no effect; nearly all actives have a fitted effect of over 65% in size
#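 Readout is rescue of growth in alpha-synuclein-expressing yeast, so inhibitors of toxicity appear as activators. Growth after 24 hr at 30 deg C in galactose medium is quantified by luminescence.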
# Mito fusion yeast: qHTS Assay for Small Molecule Inhibitors of Mitochondrial Division or Activators of Mitochondrial Fusion. S. cerevisiae fusion-defective mutant growth rescue, CellTiterGlo 48 h. Potency, µM (highest dose often 46.1 µM), inactives show top-dose growth rescue (activation), hits mostly activators. 320,000 tested, 0.23% active. AID 485298, 2010; note: % of control where 0% means no effect; nearly all actives have a fitted effect of over 45% in size
#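 S. cerevisiae fusion-defective temperature-sensitive mutants (e.g. fzo1-1, mgm1-5) grown 48 h at 37C in YPEG (ethanol/glycerol non-fermentable) medium with 23 nl compound per well; growth rescue read as CellTiterGlo luminescence.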
# FUS suppressor: qHTS for Suppressors of FUS Proteinopathy: Primary screen using FUS-linked yeast assay. Potency, µM (doses to about 76.6 µM), most hits filed as activators. S. cerevisiae FUS-expressing, growth rescue, OD600, 24 h. 390,000 tested, 0.24% active;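 note: plate controls were DMSO vehicle for no effect and reference control for full effect; nearly all actives have a fitted effect of over 55% in size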
#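 Galactose (2%) drives FUS expression in yeast precultured in raffinose; seeding density OD 0.005. Test compounds incubated 24hr at 30C and 99% humidity before absorbance at 600 nm was measured.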
# TDP-43 yeast inh: qHTS of TDP-43 Inhibitors; AID 652104, 2013; Potency, µM (series often up to 46.1 µM), for the others: top-dose growth rescue (activation), usual class: activators; TDP-43 expressing yeast growth rescue, BacTiter-Glo, 24 h; 410,000 tested, 1.8% active; note: % of control where 0% means no effect; nearly all actives have a fitted effect of over 50% in size
#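 Yeast expressing TDP-43 (pregrown in raffinose, seeded at OD600=0.02 in galactose medium) exposed to compounds 24 hr at 30 deg C. Growth read by BacTiter-Glo luminescence; rescue of toxicity appears as increased signal.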
# Abeta yeast res: qHTS for compounds that reverse cellular toxicity of Amyloid beta (A-beta) peptide in yeast: Primary Screen; yeast expressing A-beta42, growth rescue, OD600, 48 h; response scale: 0% DMSO, 100% iron-clioquinol control; Potency, µM (doses to about 46.1 µM), actives largely listed as activators; 410,000 tested, 0.063% active; AID 1347071, 2019; note: nearly all actives have a fitted effect of over 55% in size
#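 Growth rescue measured by 600 nm absorbance after 48 h yeast culture at 30 C with compound. Values normalized between DMSO and an equimolar ferric chloride plus clioquinol control.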
# * hit, by the source's call; i = inactive; ? = inconclusive; / = no result given; [ ] = another dose, or the depositor's remark. Shown are actives, neighbours in structure and some others; about 2.2% of the full set was active somewhere. Calls come from the whole dose curve; as a rule, active = well fitted curve in the direction sought with a large enough effect; inconclusive = small, poorly fitted or top-dose-only effect, or another doubt; inactive = no such curve, though single readings can be large; an effect the other way counts as inactive or inconclusive. Potency is the fitted concentration of half-maximal effect.
SMILES,aSyn yeast inh,Mito fusion yeast,FUS suppressor,TDP-43 yeast inh,Abeta yeast res
CCc1ccc(CNC(=O)c2nn(-c3ccc(C)cc3)c(=O)c3c2c2ccccc2n3C)cc1,/,/,i,1.0%,i
N#Cc1cccc2c1-c1ccccc1/C2=N/NC(N)=O,1.1%,10.7%,i,15.8%,i
CC(C)C(=O)OC1=CN(Cc2ccccc2)S(=O)(=O)c2ccccc21,/,/,i,12.9%,i
Cc1ccccc1OCCCCn1nnc2sc3c(c2c1=O)CCC(C)C3 (stereo not drawn),/,/,i,15.6%,i
Cn1nc(-c2ccccc2)c(C(=O)Nc2ccc(Cl)cc2)c1Cl,4.5%,-5.7%,i,3.16µM*,i
O=C(Nc1nc(-c2ccc(F)c(F)c2)cs1)C1=COCCO1,0.2%,3.5%,i,3.98µM*,i
O=C(Cc1ccccc1)Nc1ccc(N2CCOCC2)cc1N1CCOCC1,5.9%,-4.1%,i,0.0%,i
CCc1ccc(Nc2cnn(-c3nc4ccccc4s3)c(=O)c2Cl)cc1,2.3%,11.2µM*,/,-19.3%,i
O=C(NCCc1ccc(Cl)cc1)c1ccc2c(c1)N(Cc1ccc(F)cc1Cl)C(=O)CS2,/,/,i,24.4%,i
O=C(O)CC(NC(=O)C1CCCCC1)c1cc([N+](=O)[O-])ccc1Cl (stereo not drawn),3.0%,2.7%,i,-8.1%,i
CC(C)CCn1c(NCCc2ccccc2)nc2c1c(=O)n(C)c(=O)n2C,0.5%,17.8µM*,i,?,i
CCN(CC)C(=O)Nc1ccc2c(c1)N(Cc1ccccc1)C(=O)c1ccccc1S2,/,/,i,-0.8%,i
CC(=O)NC(c1cccc(F)c1)c1nc(-c2cccc(C(=O)O)c2)cs1 (stereo not drawn),2.0%,/,i,?,i
C=CCn1c(-c2csc3ccccc23)n[nH]c1=S,0.0%,-4.9%,i,19.1%,i
CC(C)c1nnc(NC(=O)c2nc(S(=O)(=O)Cc3ccccc3F)ncc2Cl)s1,5.4%,-13.8%,i,28.2µM*,i
CCCCNC(=O)c1onc(CSc2ccccn2)c1C(=O)NCCCC,12.1%,/,i,14.1µM*,i
COc1ccc(NC(=O)c2ccco2)cc1NC(=O)c1ccc(C)c(C)c1,/,/,i,15.8µM*,i
CC(=O)c1ccc2c(c1)C1C=CCC1C(c1cc3c(cc1Br)OCO3)N2 (stereo not drawn),-2.6%,12.6µM*,i,15.7%,i
COc1ccc(N(C(=O)c2cc(OC)c(OC)c(OC)c2)S(=O)(=O)c2ccc(C)cc2)cc1,/,/,31.6µM*,-24.3%,i
Cc1ccccc1OCC(=O)NCC(c1ccc(Cl)cc1)N1CCOCC1 (stereo not drawn),/,/,i,?,i
CCOCCn1c(COc2ccc(C)cc2)nc2ccccc21,-0.4%,?,/,-6.3%,i
CC(C)(C)NC(=O)C(c1cccc2ccccc12)n1c(=O)c(-c2ccccc2)nc2ccccc21 (stereo not drawn),-12.5%,/,i,35.5µM*,i
COc1ccccc1CCn1cnc(Cc2ccccc2)c1C(C)C,0.6%,/,i,?,i
COc1cccc(-c2cnc3c(NC=O)cc(-c4ccccc4Oc4ccccc4)cn23)c1,?,/,?,35.5µM*,i
O=C(CNC(=O)c1ccc(F)cc1)OCc1cc(=O)n2nc(C3CCCCC3)sc2n1,/,/,i,7.1%,i
SMILES,aSyn yeast inh,Mito fusion yeast,FUS suppressor,TDP-43 yeast inh,Abeta yeast res
Cc1nc(C)c(-c2ccc(SCC(=O)Nc3ccc(F)c(F)c3)nn2)s1,/,/,i,25.0%,i
Cn1ncc2c(Nc3ccc(Cl)c(Cl)c3)ncnc21,-14.9%,25.6%,i,7.08µM*,i
Cn1nc(C(=O)Nc2cccc(C(F)(F)F)c2)c2ccccc2c1=O,8.9%,5.4%,/,11.2µM*,i
Cc1oc(-c2ccccc2Cl)nc1Cn1c(SCc2cccc(F)c2)nc2cccnc21,/,/,35.5µM*,17.8µM*,?
COc1cc2c(cc1OC)C(COc1ccc(F)cc1)N(C(=O)Cc1ccccc1)CC2 (stereo not drawn),/,/,i,/,i
O=C(Nc1cccc2c1CCCC2)c1ccccc1Cl,-5.6%,-0.4%,i,10.8%,i
O=C(c1ccc(CS(=O)(=O)c2c(Cl)cccc2Cl)o1)N1CCN(c2ccccc2)CC1,/,/,28.2µM*,29.3%,i
O=C(Nc1cccc(C(=O)OCc2cc(=O)n3nc(C4CC4)sc3n2)c1)c1cccc(F)c1,/,/,i,10.1%,i
COCCN=C1NN=C(c2cc(C)n(CC3CCCO3)c2C)CS1 (stereo not drawn),-1.0%,-4.5%,35.5µM*,-17.8%,i
Cn1c(NCC(O)c2ccccc2)nc2c1c(=O)n(Cc1ccc(Cl)c(Cl)c1)c(=O)n2C (stereo not drawn),-25.6%,/,8.91µM*,-37.7%,i
O=C(COC(=O)/C=C/c1cccc(Cl)c1)NC1CC1,-8.1%,0.7%,i,25.5%,i
CCCCc1ccc(NC(=S)NCc2cccc(OC)c2)cc1,-17.0%,2.9%,i,-6.4%[0.397 µM],10µM*
CN(Cc1ccccc1)c1nc(N)c([N+](=O)[O-])c(NCc2ccccc2)n1,-3.5%,11.2µM*,i,22.3%,i
O=C(N/N=C/c1cccc2cccnc12)c1ccccc1O,22.4µM*,-2.7%,i,-14.1%,?
O=C(Nc1ccon1)c1cc2c(s1)CCCCCC2,1.3%,-5.4%,i,12.6µM*,i
COc1ccc([C@H]2N[C@]3(CCCN(Cc4ccc(F)cc4)C3=O)[C@H]3C(=O)N(Cc4ccccc4)C(=O)[C@@H]23)cc1,0.0%,/,?,5.7%,i
CCN1C(Br)=CCc2ccccc21,0.0%,/,/,/,/
COc1ccc(OCCn2c(=O)sc3ccccc32)cc1,25.1µM*,27.2%,i,15.8µM*,i
O=C(c1cc(C2CC2)nn1-c1ccccc1)N1CCN(Cc2ccc(Cl)cc2)CC1,13.8%,20µM*,i,12.4%,i
Cn1nc(-c2ccc(OCC(=O)Nc3ccccc3)cc2)c2ccccc2c1=O,/,7.8%,i,15.8µM*,i
O=C(C[N+]1(CCO)CCOCC1)c1cccs1,-9.2%,/,/,/,/
O=C(NC1CCCCC1)C(c1ccnc2ccccc12)n1c(=O)c(-c2ccccc2)nc2ccccc21 (stereo not drawn),-1.6%,/,i,12.5%,i
O=C(COCc1cc(-c2cccs2)on1)Nc1ccc(OC(F)(F)F)cc1,/,/,i,10.9%,i
CCc1ccc2oc(=O)cc(CN3CCN(c4ccc(F)cc4)CC3)c2c1,5.3%,-0.4%,i,19.3%,i
O=C(Oc1oc(-c2ccco2)nc1C=Nc1ccccc1)c1ccoc1,?,-0.1%,i,-22.3%,i
